Screens deposited in PubChem BioAssay by Sanford-Burnham Center for Chemical Genomics.
In the library only some 4% were active in any assay of this set; here they are far more common.
NALP1 yeast inh: NALP1 inflammasome inhibitors in reconstituted yeast, colorimetric, S. cerevisiae, triplicate retest | S. cerevisiae NALP1/ASC/caspase-1 growth, X-gal OD620, 72 h | inhibition, % at 10 µM | hit rate 0.61% among 280,000 | AID 2071, 2009; in the data active = inhibition mostly above about 24%, no sharp cut-off; inactive = mostly below about 32%
TIM10 inh: growth inhibitors of isogenic TIM10 control yeast, primary screen, counter-screen for tim10-1 yeast inhibitor project, luminescence, uHTS; hit rate 1.4% among 330,000; inhibition, % at 10 µM; S. cerevisiae TIM10 strain growth, BacTiter-Glo luminescence, 24 h;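 active = inhibition of 40% or more at the single tested concentration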;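 also: wild-type TIM10 isogenic control strain grown at permissive 25 °C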
NLRP3 yeast inh: NALP3 inflammasome inhibitors in reconstituted yeast, primary screen, luminescence, uHTS | hit rate 0.39% among 330,000 | Yeast reconstituted NLRP3/ASC/caspase-1, beta-gal luminescence, 24 h | inhibition, % at 10 µM;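 active = inhibition of 50% or more; inactive = inhibition below 50%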;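 also: plate controls were induced DMSO wells for no effect and uninduced yeast grown without galactose for full effect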
tim10-1 inh: growth inhibitors of tim10-1 mutant yeast, primary screen, luminescence, uHTS; S. cerevisiae tim10-1 ts strain growth, BacTiter-Glo, 24 h; inhibition, % at 20 µM; hit rate 2.2% among 330,000; AID 463190, 2010;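 active = inhibition of at least 40%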;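 also: mutant grown at 25 °C; 0% = DMSO wells with yeast and 100% = wells holding no yeast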
tim23-1 inh: growth inhibitors of tim23-1 mutant yeast, primary screen, luminescence, uHTS; hit rate 1.3% among 330,000; inhibition, % at 20 µM; S. cerevisiae tim23-1 growth, BacTiter-Glo luminescence, 24 h;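 active = growth inhibition of the mutant yeast at or above 50%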;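 also: temperature-sensitive mutant grown at 25 °C; plate controls were DMSO-treated mutant yeast for no effect and medium wells lacking yeast for full effect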
tim10-1 conf: growth inhibitors of tim10-1 mutant yeast, confirmation, single concentration, luminescence, S. cerevisiae; shares compounds with tim10-1 inh; S. cerevisiae tim10-1 ts strain growth, BacTiter-Glo, 24 h; inhibition, % at 20 µM; hit rate 56% among 7,400; AID 463213, 2010;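 active = inhibition of yeast growth at or above a set limit in either of two repeat tests at 20 µM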;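 also: tim10-1 mutant grown at permissive 25 °C to find synthetic lethal compounds; 0% = DMSO yeast wells and 100% = medium wells without yeast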
tim10 confirm: growth inhibitors of wild-type TIM10 yeast, confirmation, counter-screen for tim10-1 synthetic lethality project, single concentration, luminescence, S. cerevisiae; shares compounds with TIM10 inh; S. cerevisiae tim10 strain growth, BacTiter-Glo luminescence, 24 h; inhibition, % at 10 µM; hit rate 63% among 4,600;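 active = inhibition of yeast growth at or above a set limit in either of two replicates at 10 µM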;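 also: this counterscreen used the strain with wild-type TIM10; 0% = yeast with DMSO and 100% = medium wells lacking yeast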
tim23-1 confirm: tim23-1 mutant yeast growth inhibitors, confirmation, luminescence, single concentration; S. cerevisiae tim23-1 growth, BacTiter-Glo luminescence, 24 h; inhibition, % at 20 µM; hit rate 83% among 4,400; shares compounds with tim23-1 inh;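 active = inhibition above about 39% in either of two replicate wells at 20 µM, limit read from the data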;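 also: temperature-sensitive tim23-1 mutant grown at 25 °C; 0% = DMSO wells with yeast and 100% = medium wells without yeast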
* hit, by the source's call; nt = not tested or not shown.

SMILES	NALP1 yeast inh	TIM10 inh	NLRP3 yeast inh	tim10-1 inh	tim23-1 inh	tim10-1 conf	tim10 confirm	tim23-1 confirm
O=C(N/N=C/c1c(F)cccc1Cl)C(=O)N1CCCCCC1	1	12	3	17	14	nt	nt	nt
CC(OC(=O)CCC(=O)c1cccs1)C(=O)NC1CCCCC1C (stereo not given)	nt	-5	17	18	22	nt	nt	nt
Cc1ccc(NC(=O)CNc2ccccc2N2CCCC2=O)cc1S(=O)(=O)N1CCOCC1	nt	1	7	4	12	nt	nt	nt
COc1ccccc1C/C(N)=N/OC(=O)c1cccc([N+](=O)[O-])c1C	48	83*	17	46*	78*	33*	-32	74*
CC(=O)COc1ccc2c3c(c(=O)oc2c1)CCCC3	-2	8	15	13	21	nt	nt	nt
O=C(Nc1ccc(Cc2ccncc2)cc1)c1ccc([N+](=O)[O-])o1	nt	45*	3	67*	71*	59*	43*	58*
CCn1c(=O)c(C(=O)NCc2ccccn2)c(O)c2ccccc21	7	38	14	45*	60*	16	nt	58*
CC1=CC(C)(C)N(C(=O)CN2C(=O)CCC2=O)c2ccccc21	-5	3	-1	11	5	nt	nt	nt
CC(c1ccccc1)N1C(=O)/C(=C/c2ccncc2)SC1=S (stereo not given)	7	62*	41	66*	73*	61*	73*	28
CCOc1ccc(NC(=O)C(C)NS(=O)(=O)c2ccc(NC(C)=O)cc2)cc1 (stereo not given)	-1	-13	11	-6	19	nt	nt	nt
O=C(OC1CCCCC1=O)c1cc(S(=O)(=O)N2CCOCC2)ccc1F (stereo not given)	4	15	15	25	20	nt	nt	nt
Cc1csc2c(N3CCN(C(=O)c4ccc(C(C)(C)C)cc4)CC3)ncnc12	4	33	27	30	46	nt	nt	nt
OCCCNc1nc(-c2ccc(Br)cc2)nnc1-c1ccc(Cl)cc1	34	12	6	42*	54*	31*	nt	59*
Cc1ccc(CSc2nnc(CS(=O)Cc3ccc(Cl)cc3Cl)n2C)cc1 (stereo not given)	34	47*	-2	47*	51*	37*	48*	44*
Cc1ccc(C(=O)Nc2ncc(Cc3ccccc3)s2)o1	1	49*	19	53*	57*	50*	50*	54*
O=C(Nc1nc(-c2ccco2)c(-c2ccco2)s1)C1CCC1	47	46*	-6	45*	66*	59*	48*	60*
CCOC(=O)C1=C(CC)Nc2ccccc2N=C1NC(=O)Nc1ccc(Cl)c(Cl)c1	-1	70*	10	79*	76*	71*	-25	72*
Cc1ccc(NCc2nc3ccccc3n2CCOc2ccccc2)cc1	27	17	23	44*	57*	30	nt	74*
Cc1cccc(CSc2cccc3cccnc23)c1	-7	37	41	46*	51*	40*	nt	50*
O=c1c(Cl)c(NCc2ccc(F)cc2)cnn1C12CC3CC(CC(C3)C1)C2	-17	52*	31	47*	44	38*	-2	nt
COc1ccc(/C(N)=N/OC(=O)CCC2CCCC2)cc1	5	54*	4	60*	65*	56*	53*	67*
O=C(CSc1ccc2nnc(CCNC(=O)c3ccc(F)cc3)n2n1)NCC1CCCO1 (stereo not given)	6	4	3	5	8	nt	nt	nt
O=S(=O)(Nc1ccc(F)cc1Cl)c1ccc(-c2cnc(C3CC3)o2)cc1	-11	18	19	53*	55*	17	nt	49*
COC(=O)C(Cc1c[nH]c2ccccc12)NC(=O)c1cccc(S(=O)(=O)N2CCCCC2)c1 (stereo not given)	nt	6	-6	8	9	nt	nt	nt
Cc1nc2cc(C(=O)NCc3ccc4c(c3)OCO4)ccc2n1-c1ccc(Br)cc1	45	15	-2	47*	52*	39*	nt	48*
SMILES	NALP1 yeast inh	TIM10 inh	NLRP3 yeast inh	tim10-1 inh	tim23-1 inh	tim10-1 conf	tim10 confirm	tim23-1 confirm
N/C(=N\OC(=O)CCC1CCCC1)c1ccc(Cl)cc1	18	79*	10	61*	59*	61*	73*	65*
O=C(NC(=S)Nc1ccccc1N1CCCC1)c1cccs1	-24	0	-42	34	35	nt	nt	nt
COc1ccc(Nc2cc(C)c3cc([N+](=O)[O-])ccc3n2)cc1	29	37	32	53*	51*	53*	nt	67*
CC1CCCCC1NC(=O)/C(C#N)=C/c1ccc2c(c1)OCCO2 (stereo not given)	26	55*	24	50*	63*	53*	5	62*
Cc1cc(NC(=O)CN2C(=O)S/C(=C\c3ccccc3)C2=O)no1	14	-8	14	-3	-8	nt	nt	nt
CC(=O)Nc1ccc(C(=O)OCc2ccc(Cl)c(Cl)c2)cc1	15	42*	15	50*	23	32*	-30	nt
Cc1cc(N2CCN(c3nc(-c4ccccc4)cs3)CC2)c2ccccc2n1	21	15	-1	51*	63*	42*	nt	52*
Cn1c(/C(C#N)=C/C2CC=CCC2)nc2ccccc21 (stereo not given)	45	34	28	43*	69*	39*	nt	51*
Cc1cc(C)c(C(=O)/C=C/C=C/c2ccccc2)c(=O)[nH]1	12	30	12	27	21	nt	nt	nt
CCSc1ccccc1C(=O)n1nnc2ccccc21	nt	39	-23	55*	59*	49*	nt	70*
Cc1ccc2nc(N3CCN(C=O)CC3)nc(-c3ccccc3)c2c1	-23	29	34	43*	60*	10	nt	42*
COC(=O)C(NC(C)=O)(Nc1ccc(C)cn1)C(F)(F)F (stereo not given)	30	-12	12	-7	-24	nt	nt	nt
N#C/C(=C/c1ccc(F)cc1)S(=O)(=O)c1ccccc1	10	3	4	18	17	nt	nt	nt
CCN(Cc1ccccc1)C(=O)CN1C(=O)NC(CC)(c2ccc(F)cc2)C1=O (stereo not given)	7	-13	14	14	7	nt	nt	nt
CC(=O)NC(CCS(C)(=O)=O)C(=O)Nc1cc(Cl)ccc1Cl (stereo not given)	21	-11	11	8	11	nt	nt	nt
Cc1ccc(C(=O)NC(=S)N(C)C2CCCCC2)cc1Br	6	19	38	25	8	nt	nt	nt
